From PubChem BioAssay AID1259416 (Broad Institute, 2018)
Values joined by “and” are separate entries in the source; they are usually repeats but may differ in a detail not shown here. Equal entries are not always repeated. Among all 69,000 compounds or so, about 2,600 (3.8%) were called active. The entries come from a sample that favours actives as a whole. A number with no mark means an inactive call. Cut-off read from the data, not from the text of the source: active = activity change below about -70% (passing the limit was not always enough); inconclusive = no clear call, values can overlap the other calls.

assay: T. gondii growth inhibition with IFN-gamma, primary screen, cell-based (AID 1259416); conditions: Toxoplasma gondii growth in IFN-gamma-treated host cells; stronger effect = lower value; concentration not given here;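 note: host cells are HeLa cells infected with Toxoplasma gondii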

SMILES | activity change, negative = inhibition
Cc1ccc(C(=O)N2CC[C@H]3[C@@H]2CCN3c2nncs2)o1 | 17.4%
Cc1nc(SCc2nc(C(c3ccccc3)c3ccccc3)no2)[nH]c(=O)c1C | -95.3% (active)
CC(=O)N1CC(=O)N(c2cnn(C)c2)CC12CCN(C(=O)c1cnc(C)cn1)C2 (stereo not drawn) | 8.89%
Cc1ccc(C(=O)Nc2ccc(Oc3ccc(C(C)(C)C)cc3)nc2)cc1 | -31.5%
C#C[C@]1(O)CC[C@H]2[C@@H]3CCC4=CC(=O)CC[C@@H]4C3CC[C@@]21CC (stereo partly drawn) | -83.8% (active)
Cc1nnsc1CNC(=O)CC1CCc2ccccc21 (stereo not drawn) | -7.08%
CCOC(=O)N1CCC(NCc2ccccc2-n2ccnc2C)CC1 | 4.98%
Cc1cc(C(=O)N2CCc3c(COCCN(C)C)cncc3C2)no1 | -28.8%
COC(=O)c1c(NCc2c(C)noc2C)c2cccc(Cl)c2[nH]c1=O | 7.07%
Cc1oc(-c2ccc(NC(=O)c3ccc(C(C)(C)C)cc3)cc2)nc1Cn1cccn1 | -96.9% (active)
Cc1c(CN(C)C(=O)COc2cccnc2)[nH]c2ccccc12 | 66.9%
O=C(Cn1c(=O)cc(C(=O)N2CCCCC2)c2ccccc21)NC1CCCC1 | 11.6%
COc1ccc(-c2noc(CSc3nc(C)cc(=O)[nH]3)n2)cc1OC | 32.8%
C#C[C@]1(O)CC[C@H]2[C@@H]3CCC4=CC(=O)CC[C@@H]4[C@H]3CC[C@@]21CC | -81.4% (active) and -75.5% (active)
Cc1ccc2cc(CN(c3ccc(C)c(C)c3)S(C)(=O)=O)c(=O)[nH]c2c1 | -50.6%
CNc1cc(-c2cc(C(C)C)nc(C(F)(F)F)n2)c2cc[nH]c2n1 | -83.6% (active)
COc1ccc(CN2C(=O)CO[C@H]3CN(C(=O)NC4CC4)C[C@@H]32)cc1 | 15.8%
CCn1nc(C)c(NC(=O)CN2CCC(Oc3ncccn3)CC2)c1C | -9.88%
Cc1cc(NC(=O)CC2CCCCC2)n(-c2ncnc3c2cnn3-c2ccc(Cl)cc2)n1 | 16.1%
CN(C[C@@H]1[C@H](c2ccccc2)[C@@H](CO)N1Cc1ccccn1)S(C)(=O)=O | 2.44%
CC(C)NC(=O)N1CC2(C1)[C@H](c1ccccc1)[C@H](CO)N2C(=O)C1CCOCC1 | -2.06%
Cc1cccc(Nc2nc(C(=O)Nc3cccc4c3CCCC4)nc3ccccc23)c1 | -67.4%
N#Cc1cccc(-c2ccc3c(c2)[C@H]2[C@H](CCN2S(=O)(=O)c2ccc(F)cc2)[C@@H](CO)N3)c1 | -42.4%
C[C@@H]1CN([C@H](C)CO)C(=O)c2cc(NS(=O)(=O)c3cccs3)ccc2O[C@@H](C)CCCCO[C@@H]1CN(C)C(=O)c1ccncc1 | 14.1%
Cc1nc2ccccn2c1C(=O)N1CCCC(Cn2cc(C3CC3)nn2)C1 (stereo not drawn) | 26.9%
O=C(CN1CCCC1=O)N1CCCC2(C=Cc3ccccc3O2)CC1 (stereo not drawn) | -13.8%

SMILES | activity change, negative = inhibition
CC(C)NC(=O)COc1cccc(-c2nc(Nc3ccc4[nH]ncc4c3)c3ccccc3n2)c1 | -76.1% (active)
Cc1c(Br)c(C(F)(F)F)nn1CC(=O)N1CCCCC1 | 2.94%
COC1C2CCC1N(C(=O)COc1ccccc1C)CCO2 (stereo not drawn) | -5.26%
Cc1cc(N2CCN(c3nc(C)cc(C)n3)CC2)ncn1 | 3.08%
c1ccc(C2CCCN2Cc2ccc3occc3c2)nc1 (stereo not drawn) | 2.99%
Cc1noc(C[C@H]2C[C@@H]3CN(C(=O)c4ccco4)C[C@H]3O2)n1 | -25%
Clc1cccc(CN2CC3CCCC(C2)C3N2CCOCC2)c1Cl (stereo not drawn) | 9.4%
COc1c(C)cnc(CN(C)C(=O)c2cnn3cc(C)cnc23)c1C | -3.21%
Cc1ccccc1-c1nc2ccc(-n3cnnc3)cc2o1 | -95.3% (active)
O=C1NCCc2[nH]c(-c3ccncc3)cc21 | -85.6% (active)
C[C@H](CO)N1C[C@H](C)[C@@H](CN(C)Cc2ccncc2)OCCCC[C@H](C)Oc2ccc(NS(=O)(=O)c3ccc(Cl)cc3)cc2C1=O | -94.1% (active)
Cc1nn(Cc2nc(-c3ccc(NC(=O)C4CCCO4)cc3)oc2C)c(C)c1C (stereo not drawn) | 33.9%
CN1C(=O)CCc2cc(C(=O)NC3CCCC3)ccc21 | 9.57%
CN(C)c1nc2c(c(=O)[nH]1)CCN(C(=O)C1(c3ccc(Cl)cc3)CCC1)C2 | -11.9%
Cc1cccn2cc(C(=O)NC[C@@H]3CCNC[C@H]3O)nc12 | -3.48%
CCc1cccc(NC(=O)c2c(O)c3cccnc3n(-c3cccc(F)c3)c2=O)c1 | -96.6% (active)
C=CCOCC1c2c(ncn2C(C)C)CCN1C(=O)CC (stereo not drawn) | -6.91%
C[C@@H]1CN([C@H](C)CO)C(=O)c2cc(NS(=O)(=O)c3ccccc3)ccc2O[C@@H](C)CCCCO[C@H]1CN(C)C(=O)C1CCCCC1 | -116% (active)
CC(C)NS(=O)(=O)c1ccc(OCC(=O)N2CCCCCC2)cc1 | 1.18%
O=C(Cn1c(C(=O)c2ccccc2)nc2ccccc21)c1ccc(Br)cc1 | -103% (active)
Clc1cccnc1-c1cccc2[nH]ccc12 | 9.34%
Cn1nc(C(=O)NCC2CCC(c3nnc(-c4ccncc4)o3)CC2)ccc1=O (stereo not drawn) | 24.6%
COc1cccc(CC2(CO)CCN(c3ncnc4sccc34)CC2)c1 | -61.2%
COc1ccc(NC(=O)c2cc3c(s2)CCN3C(=O)C2CC2)cc1 | 23.2%
Oc1c(Cl)cc(Cl)c(Cl)c1Cc1c(O)c(Cl)cc(Cl)c1Cl | -85.3% (active) and -87.1% (active) and -96% (active)
CC(C)c1cc(C2CCN(C(=O)Cc3c[nH]c4ccccc34)CC2)[nH]n1 | 5.9%

SMILES | activity change, negative = inhibition
Cn1c(=O)c(-c2nc(-c3cccs3)no2)c(O)c2ccccc21 | 67.9%
C[C@@H]1CN([C@@H](C)CO)S(=O)(=O)c2ccc(C#Cc3cccc(F)c3)cc2O[C@H]1CN(C)S(=O)(=O)c1cn(C)cn1 | -31.1%
CCn1c(-c2cc(NC(=O)c3ccncc3)n[nH]2)cc2ccccc21 | -91% (active)
O=C(CNC(=O)c1ccccc1F)c1ccc(Br)cc1 | 264%
C=CCn1c(SCc2ccc(C(=O)NCCO)cc2)nc2ccccc2c1=O | -34.4%
Nc1cc(C(F)(F)F)c(-c2cc(N3CCOCC3)nc(N3CCOCC3)n2)cn1 | -74.6% (active)
CC[C@]1(O)CC2CN(CCc3c([nH]c4ccccc34)[C@@](C(=O)OC)(c3cc4c(cc3OC)N(C=O)[C@H]3[C@@](O)(C(=O)OC)[C@H](OC(C)=O)[C@]5(CC)C=CCN6CC[C@]43[C@@H]65)C2)C1 (stereo partly drawn) | -82.9% (active) and -87.1% (active)
CN(Cc1noc(C2CCC2)n1)Cc1ncccc1C(=O)O | -0.548%
O=S(=O)(c1ccc2c(c1)OCCO2)N1CCN(c2ccc(C(F)(F)F)cn2)CC1 | -88% (active)
Cc1nc2nc(Cc3ccc(Cl)cc3)[nH]n2c(=O)c1Cc1ccccc1 | 4.81%
O=C(NCCc1csc(-c2ccccc2)n1)c1ccccc1F | 455%
COCc1nnn2c1CN(Cc1ccc(C)s1)CCC2 | -49.3%
N#Cc1ccccc1SCc1ccccc1 | 27%
Cc1ccc(NC(=O)CC(=O)N2CCCC(c3nc(CC(C)C)no3)C2)cc1 (stereo not drawn) | 25%
O=C(Nc1ccc(C(F)(F)F)cn1)Nc1ccc(-c2ccccc2)s1 | -27.9%
O=C(c1cccs1)N1CCn2c(Cn3cccn3)cnc2C1 | 3.34%
CN(Cc1ccoc1)c1nc(-c2cccnc2)nc2c1cnn2C | -58.5%
COc1ccc(NC(=O)N2CCc3nc(-c4ccccc4)sc3C2)cc1OC | 32.4%
COc1ccc(S(=O)(=O)Nc2ccc3c(c2)C(=O)N([C@@H](C)CO)C[C@H](C)[C@H](CN(C)Cc2ccc(C(F)(F)F)cc2)OCCCC[C@@H](C)O3)cc1 | -47%
Cc1ccccc1-c1nc(Cn2nnc(C(=O)Nc3c(C)cccc3C)c2C)c(C)o1 | -38.6%
Cc1nc(C)n(C(=O)N2CCOCC2)n1 | -8.09%
C[C@@H]1CN([C@H](C)CO)C(=O)c2c(c3ccccc3n2C)-c2ccccc2CO[C@H]1CN(C)C(=O)[C@@H](Cc1ccccc1)N(C)C | -51.4%
COCCN(Cc1cccs1)C(=O)c1ccncc1Cl | 3.28%
CN(CCCc1ccccc1)C(=O)c1cc(CN2CCC(O)CC2)on1 | 6.96%
C=CCC1(O)C(C)C(c2ccccc2)N(C)C(c2ccccc2)C1C (stereo not drawn) | -91.3% (active)
Cc1nn(CC(=O)N(C)Cc2ccccc2)c(=O)c2nc(-c3ccccc3)sc12 | -55.4%
